# Records with an inconclusive call do not appear. Where a call stands in place of a potency, no number is given. Calls of active or inactive are those of the source. Calls follow the shape of the dose curve; as a rule, active = well fitted curve in the direction sought with a large enough effect; inconclusive = small, poorly fitted or top-dose-only effect, or another doubt; inactive = no such curve, though single readings can be large; an effect the other way counts as inactive or inconclusive.
# Columns and labels:
# [1] = biological target: Voltage-gated inwardly rectifying potassium channel KCNH2 (Homo sapiens) (UniProt Q12809); assay: qHTS Assay for Small Molecule Inhibitors of the Human hERG Channel Activity (AID 588834);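 also: lower thallium flux fluorescence means stronger hERG block; nearly all actives have a fitted effect of over 50% in size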; also: potency is read from the fitted curve at half-maximal effect
# How it was run: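 Step 1: BacMam hERG transduction of U2OS, 4 hrs RT. Step 2: overnight 37 °C, plate 2000 cells/well, 4 hr. Step 3: FluxOR load, compound 10 min, stimulate, read fluorescence.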
# [2] = biological target: Luciferin 4-monooxygenase (Photinus pyralis) (UniProt P08659); assay: Biochemical firefly luciferase enzyme assay for NPC (AID 624030);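 also: purified P. pyralis luciferase at 10 nM with luciferin and ATP substrate; series mostly up to about 59 µM; nearly all actives have a fitted effect of over 70% in size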
# How it was run: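 Direct inhibition of firefly luciferase enzyme (10 nM final, 50 mM Tris Acetate) assessed by luminescence within 5 minutes. Percent activity scaled between DMSO and PTC124 positive control, with concentration-effect curves classified by fit quality and response.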
# [3] = S16 Schwann cell viability assay (CellTiter-Glo assay) (AID 624031); also: nearly all actives have a fitted effect of over 70% in size; also: potency is read from the fitted curve at half-maximal effect
# How it was run: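 Cells were seeded at 500-750 per well in phenol red-free DMEM with 10% FBS and left overnight. Compounds or DMSO were pinned in, incubation ran 24 h at 37 °C/5% CO2, then CellTiter-Glo reagent was added and luminescence measured.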
# [4] = S16 Schwann cell PMP22 intronic element firefly luciferase assay (AID 624032); also: nearly all actives have a fitted effect of over 30% in size; also: potency is read from the fitted curve at half-maximal effect
# How it was run: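 Luciferase reporter of PMP22 intronic-element expression in stably transfected S16 rat Schwann cells, read by ONE-Glo luminescence after 24 h compound exposure at 37 C. Activity scaled between DMSO (0%) and positive-control PTC124; concentration-effect curves quality-classified.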
# Chain of Voltage-gated inwardly rectifying potassium channel KCNH2 (Homo sapiens) (Q12809 whole entry, looked up): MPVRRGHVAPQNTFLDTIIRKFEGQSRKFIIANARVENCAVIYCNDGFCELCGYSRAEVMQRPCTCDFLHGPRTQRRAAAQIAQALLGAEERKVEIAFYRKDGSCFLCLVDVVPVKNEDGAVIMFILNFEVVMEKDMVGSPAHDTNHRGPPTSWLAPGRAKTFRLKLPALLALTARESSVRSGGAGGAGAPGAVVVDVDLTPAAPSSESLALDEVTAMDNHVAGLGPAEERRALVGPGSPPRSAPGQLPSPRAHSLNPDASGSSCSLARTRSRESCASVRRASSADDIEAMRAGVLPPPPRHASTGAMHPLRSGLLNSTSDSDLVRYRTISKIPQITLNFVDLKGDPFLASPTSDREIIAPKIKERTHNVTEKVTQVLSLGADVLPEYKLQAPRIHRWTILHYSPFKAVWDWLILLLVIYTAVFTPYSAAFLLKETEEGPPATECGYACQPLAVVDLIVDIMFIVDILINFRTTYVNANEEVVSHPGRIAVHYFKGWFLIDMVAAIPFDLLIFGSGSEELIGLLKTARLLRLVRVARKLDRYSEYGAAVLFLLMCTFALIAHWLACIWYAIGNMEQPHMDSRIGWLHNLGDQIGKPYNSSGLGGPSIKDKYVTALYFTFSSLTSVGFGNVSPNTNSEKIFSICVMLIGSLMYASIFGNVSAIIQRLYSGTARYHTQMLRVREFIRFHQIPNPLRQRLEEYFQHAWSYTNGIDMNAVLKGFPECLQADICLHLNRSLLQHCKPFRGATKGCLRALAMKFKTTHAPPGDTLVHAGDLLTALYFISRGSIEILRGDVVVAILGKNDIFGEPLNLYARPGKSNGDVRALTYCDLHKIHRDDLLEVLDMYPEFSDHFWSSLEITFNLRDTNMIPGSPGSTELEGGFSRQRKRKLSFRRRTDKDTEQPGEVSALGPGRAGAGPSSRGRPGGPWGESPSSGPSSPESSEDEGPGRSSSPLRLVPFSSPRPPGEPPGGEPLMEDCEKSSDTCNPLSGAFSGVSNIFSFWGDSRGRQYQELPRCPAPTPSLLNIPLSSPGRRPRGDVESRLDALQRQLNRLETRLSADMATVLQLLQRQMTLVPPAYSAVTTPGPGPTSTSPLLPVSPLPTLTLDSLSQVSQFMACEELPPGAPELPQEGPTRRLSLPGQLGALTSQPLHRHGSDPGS
# Chain of Luciferin 4-monooxygenase (Photinus pyralis) (P08659 whole entry, looked up): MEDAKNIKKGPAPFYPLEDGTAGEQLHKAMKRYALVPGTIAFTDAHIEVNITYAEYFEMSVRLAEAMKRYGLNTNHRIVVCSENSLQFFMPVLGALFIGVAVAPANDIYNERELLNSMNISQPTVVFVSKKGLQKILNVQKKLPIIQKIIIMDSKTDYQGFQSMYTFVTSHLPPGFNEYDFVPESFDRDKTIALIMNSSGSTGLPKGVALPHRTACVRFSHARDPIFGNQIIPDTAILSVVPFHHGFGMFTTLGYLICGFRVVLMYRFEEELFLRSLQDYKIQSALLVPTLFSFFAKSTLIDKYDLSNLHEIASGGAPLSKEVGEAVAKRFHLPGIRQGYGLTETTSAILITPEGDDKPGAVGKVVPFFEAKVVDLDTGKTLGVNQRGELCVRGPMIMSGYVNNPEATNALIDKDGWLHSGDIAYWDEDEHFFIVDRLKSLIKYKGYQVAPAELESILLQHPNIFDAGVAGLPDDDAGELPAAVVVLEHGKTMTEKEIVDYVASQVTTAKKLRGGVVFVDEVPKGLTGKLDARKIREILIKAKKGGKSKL
Compound,Potency [1],Potency [2],Potency [3],Potency [4]
CCC(=O)c1c(O)cc(O)cc1O,inactive,inactive,inactive,inactive
CCOC(=O)n1ccn(C)c1=S,inactive,inactive,inactive,inactive
CC(=O)c1ccc2c(c1)N(CCCN1CCC(CCO)CC1)c1ccccc1S2,1.26 µM (active),inactive,inactive,–
Cc1c(F)c(N2CCNC(C)C2)cc2c1c(=O)c(C(=O)O)cn2C1CC1 (centres undefined),inactive,inactive,inactive,inactive
CC(=O)OCC(=O)NCCCOc1cccc(CN2CCCCC2)c1,inactive,inactive,inactive,inactive
C[C@@H]1C(=O)NC2=Nc3cccc(Cl)c3CN21,inactive,inactive,–,–
N[C@H](Cc1c[nH]c2ccccc12)C(=O)O,inactive,inactive,inactive,–
CC(C)(C(=O)c1cccnc1)c1cccnc1,inactive,inactive,inactive,inactive
Oc1ccc(Cl)c2cccnc12,inactive,inactive,inactive,–
COc1cc(-c2ccc(=O)[nH]n2)ccc1OC(F)F,inactive,inactive,inactive,–
CN(C)CC/C=C1\c2ccccc2Sc2ccc(Cl)cc21,8.91 µM (active),inactive,–,–
CCOc1ccc2nc3cc(N)ccc3c(N)c2c1,inactive,inactive,12.8 µM (active),–
CCN(CC)C(=O)/C(C#N)=C/c1cc(O)c(O)c([N+](=O)[O-])c1,inactive,inactive,inactive,inactive
CC(=O)OCC(=O)[C@@]1(OC(C)=O)[C@@H](C)C[C@H]2[C@@H]3C[C@H](F)C4=CC(=O)C=C[C@]4(C)[C@@]3(F)[C@@H](O)C[C@@]21C,inactive,inactive,inactive,inactive
CCC(C(=O)OCCN(CC)CC)c1ccccc1 (centres undefined),inactive,inactive,inactive,inactive
NC(CS)C(=O)O (centres undefined),inactive,inactive,inactive,inactive
CCCCCCCCCCOCC(O)CN (centres undefined),25.1 µM (active),inactive,–,–

Compound,Potency [1],Potency [2],Potency [3],Potency [4]
CC(=O)Nc1c(I)cc(I)c(C(=O)O)c1I,inactive,inactive,inactive,–
O=C1c2ccccc2C(=O)C1c1ccccc1,inactive,inactive,inactive,inactive
CCCCN1CCCC1C(=O)Nc1c(C)cc(C)cc1C (centres undefined),inactive,inactive,inactive,inactive
CN(C)CCCOc1nn(Cc2ccccc2)c2ccccc12,5.01 µM (active),inactive,inactive,inactive
C[C@H](O)C(=O)Nc1c(I)c(C(=O)NC(CO)CO)c(I)c(C(=O)NC(CO)CO)c1I,inactive,inactive,inactive,inactive
Cc1c(N(C)CS(=O)(=O)O)c(=O)n(-c2ccccc2)n1C,inactive,inactive,inactive,inactive
NCCC(O)(P(=O)(O)O)P(=O)(O)O,inactive,inactive,inactive,inactive
CN(C)CCOc1ccccc1Cc1ccccc1,3.55 µM (active),inactive,inactive,inactive
CCCCC(CC)CN=C(N)NC(N)=NCCCCCCN=C(N)NC(N)=NCC(CC)CCCC (centres undefined),inactive,inactive,20.3 µM (active),25.6 µM (active)
Nc1cc(Cl)c(NC2=NCCN2)c(Cl)c1,0.708 µM (active),inactive,inactive,inactive
CCOc1ccc(NC(=O)CC(C)O)cc1 (centres undefined),inactive,inactive,inactive,inactive
CCCCCCCCCCCCCCCCCC(=O)OCC(O)CO (centres undefined),inactive,inactive,inactive,inactive
O=C(O)CNC(=O)c1ccccc1,inactive,inactive,inactive,inactive
N[C@@H](Cc1cnc[nH]1)C(=O)O,inactive,inactive,inactive,inactive
CCCCc1nc(Cl)c(CO)n1Cc1ccc(-c2ccccc2-c2nn[nH]n2)cc1,inactive,inactive,inactive,inactive
